aSyn UTR act = Activators working through SNCA 5'UTR binding (MLPCN); alpha-synuclein 5'UTR reporter, activators screen; activity score, % (tested at 7.5 µM), hits read low; actives 7.1% (n = 300,000); in the data active means activity score below about -60%
* marks the source's active call; other numbers are inactive results. The list is a sample of the results.

SMILES	aSyn UTR act
Clc1ccccc1-c1nc(-c2ccncc2)no1	-112*
Cc1nn(C)c(Sc2ccccc2N)c1[N+](=O)[O-]	-69*
O=C(N/N=C/c1ccc(OCc2ccccc2)cc1)c1cccs1	-116*
COc1cccc(/C=N/Nc2nn3cnnc3c3ccccc23)c1	-62*
CCOC(=O)/C(=N/Nc1ccc(C)cc1)S(=O)(=O)c1ccc(Cl)cc1	-142*
CC(C)(C)Nc1nc(Cl)nc(Nc2ccccc2)n1	-136*
O=C(CCCCl)Nc1nc(-c2ccc3c(c2)OCCO3)cs1	-117*
COCn1c(COc2ccc3ccccc3c2)nc2ccccc21	-92*
COc1ccc(CCN2CCCC(CN(C)C(=O)c3cc(C)oc3C)C2)cc1 (stereo unspecified)	-149*
Cc1nnc(SCc2nc3ccccc3s2)n1N	-145*
CCOC(=O)C1(Cc2cccc(OC)c2)CCCN(C(=O)c2cc(CC(C)C)[nH]n2)C1 (stereo unspecified)	-118*
C=CCn1c(O)c(N=NC(=S)Nc2ccc(OC)c(Cl)c2)c2ccccc21	61
CCCCn1cnc2c([nH]c3cc(OC)ccc32)c1=O	-129*
